# According to PubChem BioAssay AID1671463 (Sanford-Burnham Center for Chemical Genomics, 2021):
# Out of some 370,000 compounds screened, about 520 (0.14%) were called active. This excerpt belongs to a sample that is enriched for actives. A number with no mark means an inactive call. Rule as the data show it: active = activation above about 40%; inactive = the rest.
# Target: Atrial natriuretic peptide receptor 1 (Homo sapiens) (UniProt P16066)
# Test: GC-A stimulated cGMP production enhancers – HEK293 GC-A cells, cGMP TR-FRET, EC30 ANP, primary screen (AID 1671463)
# Details: at 10 µM, hits give high values, 0% at EC30 ANP, 100% saturating ANP
# Chain of Atrial natriuretic peptide receptor 1 (Homo sapiens) (P16066 whole entry, looked up): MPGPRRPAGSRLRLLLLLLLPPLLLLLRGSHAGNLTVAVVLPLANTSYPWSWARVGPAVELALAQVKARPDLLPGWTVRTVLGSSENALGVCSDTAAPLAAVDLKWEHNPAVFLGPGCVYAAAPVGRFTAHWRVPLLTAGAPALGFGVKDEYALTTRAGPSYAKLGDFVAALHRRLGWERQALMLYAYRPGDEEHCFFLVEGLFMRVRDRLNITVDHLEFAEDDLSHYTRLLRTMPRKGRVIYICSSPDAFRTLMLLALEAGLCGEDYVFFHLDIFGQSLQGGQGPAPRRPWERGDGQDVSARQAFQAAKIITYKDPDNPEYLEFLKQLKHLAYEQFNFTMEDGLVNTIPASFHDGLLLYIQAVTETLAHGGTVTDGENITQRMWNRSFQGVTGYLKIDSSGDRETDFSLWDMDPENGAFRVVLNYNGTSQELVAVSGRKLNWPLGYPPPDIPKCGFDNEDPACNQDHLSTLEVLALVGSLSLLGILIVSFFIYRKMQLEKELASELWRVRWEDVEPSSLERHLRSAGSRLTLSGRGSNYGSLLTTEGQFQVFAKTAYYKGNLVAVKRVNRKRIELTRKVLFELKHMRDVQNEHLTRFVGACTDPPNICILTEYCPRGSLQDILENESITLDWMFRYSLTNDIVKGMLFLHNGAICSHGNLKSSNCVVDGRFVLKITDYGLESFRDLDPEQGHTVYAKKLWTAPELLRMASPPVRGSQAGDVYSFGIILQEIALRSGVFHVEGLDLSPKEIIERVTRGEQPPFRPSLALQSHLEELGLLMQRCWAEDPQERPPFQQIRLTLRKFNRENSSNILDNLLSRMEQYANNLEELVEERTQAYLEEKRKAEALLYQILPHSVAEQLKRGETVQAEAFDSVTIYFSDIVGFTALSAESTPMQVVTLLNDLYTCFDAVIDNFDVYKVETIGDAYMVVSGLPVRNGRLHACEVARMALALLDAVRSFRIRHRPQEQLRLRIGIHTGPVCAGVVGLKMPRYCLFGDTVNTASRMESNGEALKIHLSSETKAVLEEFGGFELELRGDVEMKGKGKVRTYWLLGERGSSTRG
row,Compound,activation
1,C/C=C/c1ccc(OCCOc2ccc(C=O)cc2OC)c(OC)c1,3.2%
2,CN1CCC(=NNC(=O)CN(c2cccc(Cl)c2)S(C)(=O)=O)CC1,0.89%
3,Cc1cc(NC(=O)CCC(=O)N(CC(=O)NCC2CCCO2)c2ccccc2)no1 (stereo not given),-2.42%
4,CCOc1ccc(Oc2c(Cl)cnn(-c3ccc(C)cc3)c2=O)cc1,4.6%
5,COc1ccc(NC(=O)CN(C)C(=O)Cc2coc3cc(C)c(C)cc23)cc1,0.74%
6,O=C(O)C1CCCN1S(=O)(=O)c1ccc(Br)cc1 (stereo not given),3.81%
7,O=C(Cn1nnc(-c2ccc3c(c2)OCO3)n1)NCc1ccco1,-5.64%
8,Cc1ccc(C(=O)NCC(=O)NCc2cc(=O)n(C)c(=O)n2C)cc1,1.88%
9,O=[N+]([O-])c1ccc(CN2CC(N3CC=CC3)CS2(=O)=O)cc1 (stereo not given),0.5%
10,Cn1c2ccccc2c2cc(/C=C(\NC(=O)c3ccccc3)C(=O)NCC(=O)O)ccc21,1.03%
11,CCOc1ccccc1NC(=O)C1CCC(CNc2c(N3CCOCC3)c(=O)c2=O)CC1 (stereo not given),0.11%
12,CC12CN(NC(=O)c3ccc(Cl)cc3)C3(C#N)CC1CCC23C (stereo not given),0.43%
13,COc1ccc(NC(=S)SC)cc1OC,1.77%
14,CN(C)CCCn1c(SCCN2C(=O)c3ccccc3C2=O)nc2ccccc2c1=O,-1.16%
15,NC(N)=NCCCc1cn(CC(=O)N2CCNCC2)nn1,-2.97%
16,Cc1cccc(-n2ncc(Cl)c(Cl)c2=O)c1,40.6% (active)
17,CC1CN/C(=C\C(=O)c2ccc(Br)cc2)C(=O)N1 (stereo not given),45.4% (active)
18,COc1ccccc1CNC(=O)CSc1nc(=O)n(Cc2ccncc2)c2c1CCC2,2.8%
19,O=S(=O)(Nc1ccc(-c2ccc(N3CCOCC3)nn2)cc1)c1cc(Cl)ccc1Cl,0.58%
20,CCOc1ccc(-n2cnc3c(=O)[nH]c(N)nc32)cc1,23%
21,COc1ccccc1C(=O)N(C1=NC(C)CS1)c1ccc(Cl)cc1 (stereo not given),-15.5%
22,C=CCOc1ccc(Cl)cc1CNCCCN1CCOCC1,-6.85%
23,O=C(NCCc1ccco1)c1nn(Cc2ccccc2)c(=O)c2ccccc12,41.3% (active)

row,Compound,activation
1,Cc1ccc(S(=O)(=O)CC(=O)NC(C)c2ccccc2)cc1 (stereo not given),4.14%
2,CCc1nc2c(OCc3cccc(OC)c3)cccn2c1N(C)C(=O)C(C)C,-2.25%
3,COC(=O)[C@@H](NC(=O)Nc1cc(Cl)ccc1C)C(C)C,4.54%
4,O=C(Nc1cc(S(=O)(=O)N2CCOCC2)ccc1OCC(F)(F)F)c1ccc(N2CCCC2=O)cc1,-0.92%
5,CCc1ccc(Oc2coc3cc(O)ccc3c2=O)cc1,9.73%
6,CCCSc1nsc(N)n1,-1.07%
7,Cn1nc(C(F)(F)F)cc1-c1ccc(/C=C(\C#N)C(=O)c2cccc(C(F)(F)F)c2)s1,25.6%
8,O=C1/C(=C\c2ccc([N+](=O)[O-])cc2)CS(=O)(=O)C/C1=C/c1ccc([N+](=O)[O-])cc1,43.4% (active)
9,CC(=O)NC(c1cccs1)c1cc(Br)c2cccnc2c1O (stereo not given),-1.9%
10,COc1ccc(CCNC(=O)COc2ccc3c(c2)OCO3)cc1,-3.12%
11,CCCCOc1ccc(N(CC(=O)NCC2CCCO2)C(=O)CCC(=O)Nc2cc(C)ccn2)cc1 (stereo not given),0.77%
12,Fc1ccc2c(c1)C(c1cccnc1)=NNC(c1cccs1)=N2,-28.1%
13,CCCCCCCCN1C(=O)[C@@H](CC(=O)NCc2ccccc2)C[C@@]2(C(=O)OC)C1=C[C@H](C(C)(C)C)O[C@@H]2C,2.65%
14,Cc1cccc(Cn2c(N3CCN(c4ccccc4)CC3)nc3c2c(=O)n(C)c(=O)n3C)c1,-29%
15,CC(C)c1cc(C(=O)O)on1,-0.6%
16,CCCc1cc(=O)[nH]c(SCC(=O)c2c(N)n(CC(C)C)c(=O)n(C)c2=O)n1,-6.69%
17,CCCCS(=O)c1snnc1C (stereo not given),1.27%
18,CCCn1nnnc1NC(=O)COc1ccc(Cl)cc1C,0.54%
19,Cc1noc(C)c1COC(=O)COc1ccc(-c2ccccc2)cc1,42% (active)
20,O=C1CN(C(=O)c2ccccc2F)C(c2ccc(F)cc2)c2cc(F)ccc2N1 (stereo not given),-11%
21,COc1ccc(CN2CC[C@H]3C=CC[C@@H](C(=O)N4CCOCC4)[C@H]3C2=O)cc1OC,1.45%
22,CCN(CC)C(CNC(=O)CSc1nnnn1-c1cccc(F)c1)c1ccco1 (stereo not given),2.86%
